# Hits are enriched below; roughly 12% of the tested compounds scored in any of these assays.
# Sm TGR inh = qHTS Assay for the Inhibitors of Schistosoma Mansoni Peroxiredoxins; actives 3% (n = 360,000); purified TGR, DTNB reduction, TNB absorbance 405 nm; Potency, µM (series often up to 114 µM), for the others: top-dose activity change, negative = inhibition, usual class: inhibitors; Schistosoma mansoni thioredoxin glutathione reductase (TGR), Q962Y6; AID 485364, 2010; further: on the % scale 0 is the no-effect control and ±100 the full control effect; nearly all actives have a fitted effect of over 60% in size
#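 Kinetic colorimetric format: TGR-catalysed, NADPH-driven DTNB reduction monitored via TNB absorbance. Enzyme dispensed at 20 nM; compound exposure 15 min at room temperature before reaction start.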
# AmpC inh no detg = qHTS Inhibitors of AmpC Beta-Lactamase (assay without detergent); AmpC nitrocefin hydrolysis, absorbance 480 nm, 0.0001% Triton; actives 0.52% (n = 330,000); AID 485341, 2010; P00811; Potency, µM (series often up to 57.1 µM), without a hit: at the highest dose activity change, negative = inhibition, most hits filed as inhibitors;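 further: plate controls were no compound for no effect and no enzyme for full effect; nearly all actives have a fitted effect of over 20% in size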
# Target sequence (P00811 whole entry, looked up): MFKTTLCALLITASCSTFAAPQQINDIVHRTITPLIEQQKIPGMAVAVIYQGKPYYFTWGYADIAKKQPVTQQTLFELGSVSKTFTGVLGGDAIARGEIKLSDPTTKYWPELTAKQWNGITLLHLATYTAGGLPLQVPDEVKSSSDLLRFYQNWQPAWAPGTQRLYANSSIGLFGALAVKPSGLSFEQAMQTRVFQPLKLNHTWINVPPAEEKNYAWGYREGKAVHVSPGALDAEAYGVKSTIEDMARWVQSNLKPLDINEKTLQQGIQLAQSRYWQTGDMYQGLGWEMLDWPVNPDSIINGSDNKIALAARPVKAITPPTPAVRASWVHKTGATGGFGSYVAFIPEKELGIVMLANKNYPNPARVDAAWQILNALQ
#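 20 mM phosphate pH 7.0 + 0.01% (detergent screen) or 0.0001% Triton X-100; 5.3 nM AmpC reagent; cpd preinc 15 min RT; nitrocefin (800 uM stock) to start; A480 q20 s × 4 min; Activity was normalised to no-enzyme and no-compound control wells.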
# SARS PLpro yeast = qHTS of Yeast-based Assay for SARS-CoV PLP; S. cerevisiae expressing SARS-CoV PLpro, growth rescue; Potency, µM (doses to about 32.9 µM), for the others: at the top dose activity, positive = growth rescue, actives largely listed as activators; actives 0.19% (n = 330,000); calls by dose curve; further: 0% is about no effect; nearly all actives have a fitted effect of over 55% in size
# Pf growth 96h = Primary qHTS for delayed death inhibitors of the malarial parasite plastid, 96 hour incubation; P. falciparum luciferase reporter growth, 96 h; Potency, µM (doses to about 28.7 µM), for the others: at the top dose activity change, negative = inhibition, most hits filed as inhibitors; actives 6.9% (n = 320,000); further: on the % scale 0 is the no-effect control and ±100 the full control effect
#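 Two parasite generations (96 h, 37 C, 5% CO2) of compound exposure in infected erythrocytes (0.05% parasitemia, 2% hematocrit). Luciferase-reporter P. falciparum; decreased luminescence indicates inhibited growth, aimed at apicoplast-acting delayed death.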
# AmpC inh detg = qHTS Inhibitors of AmpC Beta-Lactamase (assay with detergent) | P00811 | AmpC hydrolysis of nitrocefin, absorbance 480 nm, 0.01% Triton | Potency, µM (highest dose often 114 µM), for inactives: at the top dose activity change, negative = inhibition, actives largely listed as inhibitors | actives 0.041% (n = 370,000);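 further: 0% = no-compound wells and -100% = no-enzyme wells; nearly all actives have a fitted effect of over 25% in size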
#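 20 mM phosphate pH 7.0 + 0.01% (detergent screen) or 0.0001% Triton X-100; 5.3 nM AmpC reagent; cpd preinc 15 min RT; nitrocefin (800 uM stock) to start; A480 q20 s × 4 min; Activity was normalised to no-enzyme and no-compound control wells.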
# Pf growth 48h = Primary qHTS for delayed death inhibitors of the malarial parasite plastid, 48 hour incubation; P. falciparum luciferase growth in erythrocytes, 48 h; Potency, µM (doses to about 28.7 µM), for the others: at the top dose activity change, negative = inhibition, actives largely listed as inhibitors; actives 5.9% (n = 310,000); further: on the % scale 0 is the no-effect control and ±100 the full control effect
#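 Compounds are pin-transferred into medium, infected erythrocytes (2% hematocrit, 0.1% parasitemia final) are added, and plates sit one parasite generation at 37 C in 5% CO2. Detection reagent is then added and luminescence measured.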
# Numbers without * were called inactive; ? = inconclusive; . = no result given; [ ] = another dose, or the depositor's remark. Unless noted, the call rests on the fitted dose curve; in most records, active means well fitted curve in the direction sought with a large enough effect; inconclusive means small, poorly fitted or top-dose-only effect, or another doubt; inactive means no such curve, though single readings can be large; an effect the other way counts as inactive or inconclusive. Potency means the concentration at half of the fitted maximal effect.
SMILES,Sm TGR inh,AmpC inh no detg,SARS PLpro yeast,Pf growth 96h,AmpC inh detg,Pf growth 48h
COc1cc(NC(=O)c2cc(C)on2)cc(C(=O)Nc2cccc(C(F)(F)F)c2)c1,19%,-17%,-6%,?,-9%,?
COc1ccc(C(=O)Nc2ccc(N3CCOCC3)cc2)cc1S(=O)(=O)N1CCOCC1,6%,3%,-1%,9%,1%,43%
CCCNC(=O)CN(C)S(=O)(=O)c1ccc(F)cc1,-6%,-4%,3%,12%,-7%,-8%
COc1ccc(N2CCN(C(=O)CSc3nnnn3-c3ccc4c(c3)OCCO4)CC2)cc1,-6%,25%,3%,.,?,?
COc1cc(C(=O)NCCC(C)C)ccc1OCc1ccc(Cl)cc1Cl,2%,-5%,-20%,4.7µM*,-2%,10µM*
O=C(N/N=C/C=C/c1ccccc1[N+](=O)[O-])c1cccnc1,-5%,-8%,-1%,?,-5%,4%
CCOc1ccc(-c2c(C(=O)N/N=C/c3ccc(Cl)cc3)nnn2-c2nonc2N)cc1,-4%,-43%,3%,?,1%,9.3µM*
COc1ccc2c(c1)NC(c1cc(Cl)cc(Cl)c1O)c1cccn1-2 (configuration not stated),-23%,-20%,0%,?,7%,8%
O=C(c1cc(C(=O)NCc2ccccc2)c(=O)n(Cc2ccccc2)c1)c1cc(Br)ccc1O,-4%,-46%,25%,0.41µM*,0%,1.5µM*
O=c1c2cnn(-c3ccccc3)c2nc(-c2cccs2)n1-c1ccc(Cl)cc1,-29%,-15%,-1%,?,6%,?
Cc1cc(-c2nnc(CCC(=O)NC(C)c3cccc4ccccc34)o2)no1 (configuration not stated),-8%[57.1 µM],12%,1%,12µM*,2%,-17%
Cc1ccc(-n2c(C)c([N+](=O)[O-])c3ccc(O)cc32)cc1,8.9µM*,1%,0%,?,2%,?
CC(=O)c1ccc(C(=O)NC2CCCN(Cc3ccc(Cl)cc3)C2)s1 (configuration not stated),5%,-3%,1%,?,1%,-15%
COc1ccc(N(CC(=O)N2CCc3ccccc3C2)S(=O)(=O)c2c(C)nn(C)c2C)cc1,2%,133%,-3%,1.2µM*,?,.
COc1ccc(CN(CCC(c2ccc3c(c2)OCO3)c2ccccc2OC)C(C)=O)cc1 (configuration not stated),-6%,.,.,.,-5%,.
COc1ccc(OC)c(N=c2oc3cc(O)ccc3cc2C(N)=O)c1,5%,-8%,-1%,13µM*,8%,11%
C=CCNC(=O)CSc1nnc(-c2ccc(S(=O)(=O)N3CCCC3)cc2)n1C,-7%,0%,-1%,-10%,-12%,15%
CC(Oc1ccc(Cl)cc1)c1ccnn1S(=O)(=O)c1ccc(Cl)cc1 (configuration not stated),-7%,?,22%,5%,-6%,?
CCCOc1ccccc1N/C(=N/c1nc(C)cc(C)n1)NC(=O)COc1ccc(OC)cc1,4%,-17%,2%,4.7µM*,7%,.
Fc1ccccc1Sc1ccccc1CNC1=NCCN1,1%,-1%,-60%,10µM*,0%,?
O=C(CC1SC(N2CCCC2)=NC1=O)Nc1ccc(C(=O)N2CCN(c3cccc(Cl)c3)CC2)cc1 (configuration not stated),-21%,1%,-2%,?,0%,8.3µM*

# Screening results deposited in PubChem by National Center for Advancing Translational Sciences (NCATS).
